SMILES strings stand for the structures. Inconclusive results are not listed. A call without a number means that no potency is given here. Unmarked numbers belong to inactive results. Calls of active or inactive are those of the source. Calls come from the whole dose curve; as a rule, active = well fitted inhibition curve with a large enough effect; inconclusive = small, poorly fitted or top-dose-only effect; inactive = flat fitted curve, though single readings scatter.
Potency is the fitted concentration of half-maximal effect.

The nature of the test: P-glycoprotein substrates identified in KB-8-5-11 adenocarcinoma cell line, qHTS therapeutic library screen (AID 1346987). Note: nearly all actives have a fitted effect of over 65% in size. Particulars: KB-8-5-11 (P-gp overexpressing) viability, CellTiter-Glo, 72 h; series mostly up to 44.5 µM. An outline of the steps: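 KB-8-5-11, a colchicine-selected P-gp-overexpressing KB-3-1 subline, was grown without colchicine for the assay. Cells were seeded at 500 cells/well, dosed in concentration-response and incubated 72 h at 37 degree C, 5% CO2. Viability was read by CellTiter-Glo luminescence.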
As to `CN(C)CCN(Cc1ccccc1)C(=O)c1cc(-c2ccc(F)cc2)n2nc(C(C)(C)C)cc2n1`, the Potency is 20.6 µM (active). Regarding `O=c1nc(-c2ccccn2)sc2ccccc12`, the Potency entry was “inactive”. On to `Cc1c(N)nc(C(CC(N)=O)NCC(N)C(N)=O)nc1C(=O)NC(C(=O)NC(C)C(O)C(C)C(=O)NC(C(=O)NCCc1nc(-c2nc(C(=O)NCCCN[C@@H](C)c3ccccc3)cs2)cs1)C(C)O)C(O[C@@H]1O[C@@H](CO)[C@@H](O)[C@H](O)[C@@H]1O[C@H]1O[C@H](CO)[C@@H](O)[C@H](OC(N)=O)[C@@H]1O)c1cnc[nH]1` (stereo partly specified), for which the Potency entry was “inactive”. On to `Nc1nc2c(cnn2CCCc2ccc(O)cc2)c2nc(-c3ccco3)nn12`, for which the Potency entry was “inactive”. Same read-out and setting: the value for `Cc1ccc(C)c(-c2cc(C(F)(F)F)nn2-c2ccc(S(N)(=O)=O)cc2)c1` was 23.1 µM (active); that for `Cc1cc(N2CCOCC2)ccc1Nc1nc(NC2CCCCC2)c2[nH]cnc2n1` was 1.3 µM (active). The same measure, in the same setting: next, `O=C[C@H](O)[C@@H](O)[C@H](O)[C@H](O)CO`: “inactive”; `O=P(O)(O)C(Sc1ccc(Cl)cc1)P(=O)(O)O`: “inactive”. On the same count and under the same terms, the value for `CCN(CC)CCOC(=O)c1ccc(N)cc1Cl` was “inactive”; that for `O=c1[nH]cnc2[nH]cc(CN3CCCCC3)c12` was “inactive”. With `CCC(C)C(=O)O[C@H]1[C@@H](OC(=O)c2ccoc2)C[C@](C)(O)[C@]23OC(C)(C)[C@H](C[C@H](OC(=O)c4ccoc4)[C@]12COC(C)=O)[C@H]3OC(C)=O` (stereo partly specified), the Potency result was “inactive”. On the same count and under the same terms, next, `O=C(NC1CCC1)c1ccc(C#Cc2cccc(F)c2)nc1`: “inactive”; `COc1ccc(C2=NC(c3ccc(Cl)cc3)C(c3ccc(Cl)cc3)N2C(=O)N2CCNC(=O)C2)c(OC(C)C)c1` (stereo unspecified): “inactive”.

Regarding `C=C[C@@]1(C)CCC2C(=CCC3[C@]2(C)CCC[C@@]3(C)C(=O)O)C1` (stereo partly specified), the Potency result was “inactive”. The same measure, in the same setting: the value for `O=C(NCCN1CCOCC1)c1cc2c(Oc3ccc(NC(=O)C4(C(=O)Nc5ccc(F)cc5)CC4)cc3)ccnc2[nH]1` was “inactive”. With `CC1(C)CCC2(C(=O)OC3OC(COC4OC(CO)C(O)C(O)C4O)C(O)C(O)C3O)CCC3(C)C(=CCC4C5(C)CCC(OC6OCC(O)C(O)C6O)C(C)(C)C5CCC43C)C2C1O` (stereo unspecified), the outcome was “inactive [at 9.29 µM]”.

`O=C1C(c2[nH]c3ccc(S(=O)(=O)O)cc3c2O)=Nc2ccc(S(=O)(=O)O)cc21`: the Potency result was “inactive”. As to `CCn1c2ccccc2c2cc(Nc3ccnc(NCCCN4CCOCC4)n3)ccc21`, the Potency was 20.6 µM (active).

In the case of `O=C(Nc1ccc(CN2CCOCC2)cc1)c1ccc(-c2cccc(Cl)c2)o1`, the Potency was 16.4 µM (active). Take `CC(=O)OC1CC(C)(C(=O)O)CC2C3=CC(=O)C4C5(C)CCC(OC6OC(C(=O)O)C(O)C(O)C6OC6OC(C(=O)O)C(O)C(O)C6O)C(C)(C)C5CCC4(C)C3(C)CCC12C` (stereo unspecified): the activity change, negative = cytotoxicity is 0.92% [at 9.29 µM]. `Cc1cc(C)c(S(=O)(=O)n2cc(C)cc2C)c(C)c1`: the Potency result was “inactive”. As for `CC(=O)O[C@H]1CC[C@@]2(C)C(=CC[C@H]3[C@@H]4CC[C@H](C(C)=O)[C@@]4(C)CC[C@@H]32)C1`, the Potency entry is “inactive”.

As to `O=C(NCCCNc1nc(Nc2cccc(CN3CCOCC3)c2)ncc1C1CC1)C1CCC1`, the Potency is 10.3 µM (active). Consider `C=C1C(=O)O[C@@H]2C[C@H](C)C3=CC(=O)[C@H](O)[C@@]3(C)C[C@H]12`, for which the Potency result was “inactive”. With `CC(C)Oc1ccc(-c2cnc3c(-c4ccnc5ccccc45)cnn3c2)cc1`, the Potency entry is “inactive”. Take `N#Cc1cc(CN2CCC(Nc3ncnc4sc(Cl)cc34)CC2)ccc1F`: the Potency is 9.2 µM (active). Same read-out and setting: next, `c1cc(-c2cnn3cc(-c4ccc(N5CCNCC5)cc4)cnc23)c2cccnc2c1`: 5.17 µM (active); `C=C(C)[C@@H]1CC=C(COC(=O)NC(=O)c2ncn3c(=O)n(C)nnc23)CC1`: “inactive”; `CC(C)=CCC[C@](C)(O[C@@H]1O[C@H](CO[C@@H]2OC[C@@H](O)[C@H](O)[C@H]2O)[C@@H](O)[C@H](O)[C@H]1O)[C@H]1CC[C@]2(C)[C@@H]1[C@H](O)C[C@@H]1[C@@]3(C)CC[C@H](O[C@@H]4O[C@H](CO)[C@@H](O)[C@H](O)[C@H]4O)C(C)(C)[C@@H]3CC[C@]12C`: “inactive”.

For `CO[C@@H]1[C@@H](O[C@@H]2O[C@H](C)[C@@H](O[C@H]3C[C@@](C)(O)[C@@H](OC(=O)CC(C)C)[C@H](C)O3)[C@H](N(C)C)[C@H]2O)[C@@H](CC=O)C[C@@H](C)[C@@H](O)/C=C/C=C/C[C@@H](C)OC(=O)C[C@H]1O`, the Potency entry is “inactive”. In the case of `O=C(NC1CCN(CCCCC2(C(=O)NCC(F)(F)F)c3ccccc3-c3ccccc32)CC1)c1ccccc1-c1ccc(C(F)(F)F)cc1`, the Potency was 20.6 µM (active).

For the origin of these results see PubChem BioAssay (NCATS).
